Laboratory results as given in PubChem BioAssay AID1159580 (chemical genetic matrix, 2015).
Hit rate of the full screen: of about 5,500 compounds, about 2,000 (36%) were called active. Inconclusive results (about 18%) are left out. Rule as the data show it: active = normalized growth mostly below about 0.91 (no sharp cut-off); inconclusive = no clear call, values can overlap the other calls; inactive = mostly above about 0.92. The list shows a part of the results.

Test: chemical genetic growth profiling, strain panel (AID 1159580);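 also: tested at 20 µM; growth read once vehicle control cultures reached saturation at 30 °C; 1 = growth at the plate median or of vehicle wells; lower values mean less growth of the strain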
Details: growth OD

Measured: normalized growth

CCCCN(CCCC)CCCOC(=O)c1ccc(N)cc1
inactive: S. cerevisiae deletion strains, locus YJR075W, strain HOC1, stronger effect = lower value 0.981 | S. cerevisiae deletion strains, locus YKL009W, strain mrt4, stronger effect = lower value 0.989 | S. cerevisiae deletion strains, locus YKL068W, stronger effect = lower value 0.969 | S. cerevisiae deletion strains, locus YKL085W, strain MDH1 (second series), stronger effect = lower value 0.987 | S. cerevisiae deletion strains, locus YKL085W, strain MDH1, stronger effect = lower value 0.987 | S. cerevisiae deletion strains, locus YKL160W, strain elf1, stronger effect = lower value 0.995 | S. cerevisiae deletion strains, locus YKL190W, strain CNB1, stronger effect = lower value 0.988 | S. cerevisiae deletion strains, locus YKR001C, strain vps1, stronger effect = lower value 0.98 | S. cerevisiae deletion strains, locus YKR026C, strain gcn3, stronger effect = lower value 0.993 | S. cerevisiae deletion strains, locus YKR091W, strain srl3, stronger effect = lower value 0.992 | S. cerevisiae deletion strains, locus YLL001W, strain dnm1, stronger effect = lower value 0.996 | S. cerevisiae deletion strains, locus YLL026W, stronger effect = lower value 0.995 | S. cerevisiae deletion strains, locus YLL041C, strain sdh2, stronger effect = lower value 0.995 | S. cerevisiae deletion strains, locus YLR027C, strain aat2, stronger effect = lower value 0.996 | S. cerevisiae deletion strains, locus YLR039C, strain RIC1, stronger effect = lower value 0.863 | S. cerevisiae deletion strains, locus YLR058C, strain SHM2, stronger effect = lower value 0.99 | S. cerevisiae deletion strains, locus YLR102C, strain apc9, stronger effect = lower value 1.01 | S. cerevisiae deletion strains, locus YLR113W, strain HOG1, stronger effect = lower value 0.986 | S. cerevisiae deletion strains, locus YLR221C, strain rsa3, stronger effect = lower value 0.98 | S. cerevisiae deletion strains, locus YLR258W, strain gsy2, stronger effect = lower value 0.985 | S. cerevisiae deletion strains, locus YLR262C, strain YPT6 (second series), stronger effect = lower value 0.935 | S. cerevisiae deletion strains, locus YLR262C, strain YPT6, stronger effect = lower value 0.876 | S. cerevisiae deletion strains, locus YLR268W, strain sec22, stronger effect = lower value 0.92 | S. cerevisiae deletion strains, locus YLR320W, strain mms22, stronger effect = lower value 0.993 | S. cerevisiae deletion strains, locus YLR330W, strain CHS5, stronger effect = lower value 0.988 | S. cerevisiae deletion strains, locus YLR342W, strain FKS1 (second series), stronger effect = lower value 1.06 | S. cerevisiae deletion strains, locus YLR342W, strain FKS1, stronger effect = lower value 0.996 | S. cerevisiae deletion strains, locus YLR357W, strain rsc2, stronger effect = lower value 0.99 | S. cerevisiae deletion strains, locus YLR370C, strain arc18, stronger effect = lower value 0.995 | S. cerevisiae deletion strains, locus YLR371W, strain rom2, stronger effect = lower value 0.992 | S. cerevisiae deletion strains, locus YLR384C, strain iki3, stronger effect = lower value 0.995 | S. cerevisiae deletion strains, locus YLR418C, strain cdc73, stronger effect = lower value 1.02 | S. cerevisiae deletion strains, locus YML016C, strain PPZ1, stronger effect = lower value 0.993 | S. cerevisiae deletion strains, locus YML032C, strain rad52, stronger effect = lower value 0.965 | S. cerevisiae deletion strains, locus YML120C, strain ndi1, stronger effect = lower value 0.988 | S. cerevisiae deletion strains, locus YML124C, strain tub3, stronger effect = lower value 0.997 | S. cerevisiae deletion strains, locus YMR058W, strain fet3, stronger effect = lower value 0.999 | S. cerevisiae deletion strains, locus YMR078C, strain ctf18, stronger effect = lower value 0.993 | S. cerevisiae deletion strains, locus YMR125W, strain sto1, stronger effect = lower value 0.992 | S. cerevisiae deletion strains, locus YMR129W, stronger effect = lower value 0.988 | S. cerevisiae deletion strains, locus YMR205C, strain PFK2, stronger effect = lower value 0.991 | S. cerevisiae deletion strains, locus YMR223W, strain ubp8, stronger effect = lower value 1.01 | S. cerevisiae deletion strains, locus YMR231W, strain pep5, stronger effect = lower value 0.997 | S. cerevisiae deletion strains, locus YMR263W, strain SAP30, stronger effect = lower value 0.982 | S. cerevisiae deletion strains, locus YMR307W, strain GAS1, stronger effect = lower value 1.06 | S. cerevisiae deletion strains, locus YNL067W, strain RPL9B, stronger effect = lower value 0.963 | S. cerevisiae deletion strains, locus YNL071W, strain lat1, stronger effect = lower value 0.994 | S. cerevisiae deletion strains, locus YNL128W, strain TEP1, stronger effect = lower value 0.994 | S. cerevisiae deletion strains, locus YNL153C, strain GIM3, stronger effect = lower value 0.976 | S. cerevisiae deletion strains, locus YNL183C, strain NPR1, stronger effect = lower value 0.921 | S. cerevisiae deletion strains, locus YNL209W, strain ssb2, stronger effect = lower value 0.985 | S. cerevisiae deletion strains, locus YNL233W, strain BNI4, stronger effect = lower value 0.985 | S. cerevisiae deletion strains, locus YNL248C, strain rpa49, stronger effect = lower value 0.976 | S. cerevisiae deletion strains, locus YNL250W, strain rad50, stronger effect = lower value 0.983 | S. cerevisiae deletion strains, locus YNL271C, strain bni1, stronger effect = lower value 0.984 | S. cerevisiae deletion strains, locus YNL298W, strain CLA4, stronger effect = lower value 0.978 | S. cerevisiae deletion strains, locus YNL307C, strain MCK1, stronger effect = lower value 0.982 | S. cerevisiae deletion strains, locus YNL322C, strain KRE1 (second series), stronger effect = lower value 0.991 | S. cerevisiae deletion strains, locus YNL322C, strain KRE1, stronger effect = lower value 0.994 | S. cerevisiae deletion strains, locus YNR049C, strain mso1, stronger effect = lower value 0.998 | S. cerevisiae deletion strains, locus YNR052C, strain pop2, stronger effect = lower value 0.992 | S. cerevisiae deletion strains, locus YOL006C, strain TOP1, stronger effect = lower value 0.938 | S. cerevisiae deletion strains, locus YOL012C, strain htz1 0.971 | S. cerevisiae deletion strains, locus YOL147C, strain pex11, stronger effect = lower value 0.989 | S. cerevisiae deletion strains, locus YOR001W, strain rrp6, stronger effect = lower value 0.995 | S. cerevisiae deletion strains, locus YOR061W, strain CKA2, stronger effect = lower value 0.992 | S. cerevisiae deletion strains, locus YOR069W, strain VPS5, stronger effect = lower value 0.995 | S. cerevisiae deletion strains, locus YOR070C, strain gyp1, stronger effect = lower value 0.993 | S. cerevisiae deletion strains, locus YOR080W, strain dia2, stronger effect = lower value 0.996 | S. cerevisiae deletion strains, locus YOR083W, strain WHI5, stronger effect = lower value 0.984 | S. cerevisiae deletion strains, locus YOR106W, strain vam3, stronger effect = lower value 0.995 | S. cerevisiae deletion strains, locus YOR136W, strain idh2, stronger effect = lower value 0.994 | S. cerevisiae deletion strains, locus YOR144C, strain elg1, stronger effect = lower value 0.986 | S. cerevisiae deletion strains, locus YOR184W, strain ser1, stronger effect = lower value 0.979 | S. cerevisiae deletion strains, locus YOR231W, strain MKK1, stronger effect = lower value 0.961 | S. cerevisiae deletion strains, locus YOR265W, strain rbl2, stronger effect = lower value 0.998 | S. cerevisiae deletion strains, locus YOR270C, strain vph1, stronger effect = lower value 1.01 | S. cerevisiae deletion strains, locus YOR290C, strain snf2, stronger effect = lower value 0.986 | S. cerevisiae deletion strains, locus YOR316C, strain cot1, stronger effect = lower value 0.978 | S. cerevisiae deletion strains, locus YPL051W, strain arl3, stronger effect = lower value 0.995 | S. cerevisiae deletion strains, locus YPL055C, strain LGE1, stronger effect = lower value 0.986 | S. cerevisiae deletion strains, locus YPL078C, strain atp4, stronger effect = lower value 0.988 | S. cerevisiae deletion strains, locus YPL106C, strain sse1, stronger effect = lower value 0.977 | S. cerevisiae deletion strains, locus YPL240C, strain hsp82, stronger effect = lower value 0.997 | S. cerevisiae deletion strains, locus YPL241C, strain CIN2, stronger effect = lower value 1 | S. cerevisiae deletion strains, locus YPL256C, strain CLN2, stronger effect = lower value 0.937 | S. cerevisiae deletion strains, locus YPR119W, strain clb2, stronger effect = lower value 0.969 | S. cerevisiae deletion strains, locus YPR141C, strain kar3, stronger effect = lower value 0.987 | S. cerevisiae deletion strains, locus YPR163C, strain tif3, stronger effect = lower value 0.973 | S. cerevisiae deletion strains, locus YPR167C, strain met16, stronger effect = lower value 0.978 | S. cerevisiae deletion strains, strain wtn01, stronger effect = lower value 0.97 | S. cerevisiae strains, strain wild type, stronger effect = lower value 1
